Among the data in PubChem BioAssay are composite z-score, composite Z-score and z-score values, retold here.

Active and inactive are the calls of the source.

One test deals with Albumin (Bos taurus) (UniProt P02769). The test can be described thus: bovine serum albumin binders on microarray, profiling panel, artefact control for SMM control protein annotation, biochemical, small-molecule microarray, Alexa647 label, 635/667 nm fluorescence (AID 1118).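 Further: score merges 667 nm emission intensity and signal-to-noise per printed compound spot.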 The note with it: BSA-A647 binding, fluorescence 635 nm, higher = more signal.
Chain of Albumin (Bos taurus) (P02769 whole entry, looked up): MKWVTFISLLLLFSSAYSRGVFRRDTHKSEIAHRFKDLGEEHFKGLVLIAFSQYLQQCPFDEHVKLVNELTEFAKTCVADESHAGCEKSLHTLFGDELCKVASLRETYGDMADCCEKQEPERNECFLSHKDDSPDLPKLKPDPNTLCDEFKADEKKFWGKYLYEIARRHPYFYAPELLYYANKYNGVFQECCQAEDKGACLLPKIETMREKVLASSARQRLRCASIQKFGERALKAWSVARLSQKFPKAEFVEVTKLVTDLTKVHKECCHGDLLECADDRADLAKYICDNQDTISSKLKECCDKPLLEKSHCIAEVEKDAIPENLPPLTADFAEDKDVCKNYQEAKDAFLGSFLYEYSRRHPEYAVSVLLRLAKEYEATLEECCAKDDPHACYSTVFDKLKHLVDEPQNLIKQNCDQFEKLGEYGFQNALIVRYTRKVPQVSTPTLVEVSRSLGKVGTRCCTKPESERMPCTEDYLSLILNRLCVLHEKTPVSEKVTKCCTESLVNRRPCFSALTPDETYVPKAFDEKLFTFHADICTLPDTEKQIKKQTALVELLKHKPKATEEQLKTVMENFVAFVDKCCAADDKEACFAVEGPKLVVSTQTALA
Test [1] is described as follows: small-molecule microarray binders of probe aXIP, primary screen, biochemical, NeuroSMM set, 635/667 nm fluorescence (AID 1119).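 Further: probe is the protein aXip251-270 applied at 1 µg/mL to compound-printed slides; binding of probe to printed compounds measured as 667 nm fluorescence plus signal to noise.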 The note with it: higher = more signal, called active from +8 up or from −8 down.
Test [2] is described as follows: small-molecule binders of probe aNOTCH3, primary screen, biochemical, small-molecule microarray, 635/667 nm fluorescence (AID 1120).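 Further: probe is a biotin-tagged antibody raised against NOTCH3 rather than NOTCH3 protein; score merges spot fluorescence near 667 nm with spot signal to noise.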 The note with it: higher = more signal.
Test [3] in a line: small-molecule binders of probe aNOTCH2, primary screen, biochemical, small-molecule microarray, 635/667 nm fluorescence (AID 1121).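 Further: score merges feature fluorescence read at 667 nm with its signal to noise.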 The following applies: higher = more signal.
Test [4] has as its target Carbonic anhydrase 2 (Homo sapiens) (UniProt P00918). The test can be described thus: CAII small-molecule binders, profiling panel, biochemical, small-molecule microarray, Alexa647-labelled CAII (AID 1122). The following applies: CAII-A647 binding fluorescence, higher = more signal.
Test [5] is described as follows: COS7 lysate on small-molecule microarray, probe aHis, 635 nm (AID 1123).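 Further: z-score combines 667nm fluorescence intensity with signal-to-noise per printed compound spot.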 The following applies: COS7 cell lysate, fluorescence, higher = more signal.
Test [6] can be described thus: compound binding in COS7 lysate, probe aLAP1, primary screen, cell lysate, small-molecule microarray (AID 1124).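 Further: lysate comes from COS7 cells expressing LAP1 and is applied at 0.3 µg/mL; score merges spot fluorescence near 667 nm with signal-to-noise over triplicate slides.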 The note with it: probe aLAP1, fluorescence, higher = more signal.
In another test the test system is Sam68 (KHDRBS1). The test can be described thus: Sam68 small-molecule binders, primary screen, biochemical, small-molecule microarray, 635 nm fluorescence (AID 1125).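 Further: score merges 667 nm channel intensity with signal to noise over triplicate slides.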 The note with it: small-molecule microarray binding, higher = more signal.
Test [7] concerns Chordin-like protein 2 (CHRDL2). Nature of the test: CHRDL2 small-molecule binders, primary screen, biochemical, small-molecule microarray, 635 nm fluorescence (AID 1126).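 Further: printed compound slides probed with Chrdl2 protein at 4 µg/mL for 1 h at 4 C; score merges 667 nm emission intensity with signal to noise over three replicate slides.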 The following applies: small-molecule microarray binding, fluorescence 635 nm; higher = more signal.
Test [8] deals with Concanavalin-A (Canavalia ensiformis) (UniProt P02866). The test can be described thus: ConA small-molecule binders, primary screen, artefact control for SMM control protein annotation, biochemical, small-molecule microarray, Alexa647 label, 635 nm (AID 1127).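 Further: z combines 667 nm emission intensity with signal-to-noise across three replicate slides.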 The note with it: ConA-A647 binding fluorescence, higher = more signal.
Chain of Concanavalin-A (Canavalia ensiformis) (P02866 whole entry, looked up): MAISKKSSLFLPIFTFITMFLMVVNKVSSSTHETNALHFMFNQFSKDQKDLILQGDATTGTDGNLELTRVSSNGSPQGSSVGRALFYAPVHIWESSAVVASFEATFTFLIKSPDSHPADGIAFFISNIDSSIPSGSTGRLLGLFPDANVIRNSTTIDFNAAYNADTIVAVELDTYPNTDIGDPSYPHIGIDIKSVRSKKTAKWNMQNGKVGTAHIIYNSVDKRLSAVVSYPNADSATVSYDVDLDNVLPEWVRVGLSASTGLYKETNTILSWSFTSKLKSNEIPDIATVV
A short description of test [9]: anti-His antibody binders, primary screen, artefact control for SMM control protein annotation, biochemical, small-molecule microarray, 635 nm fluorescence (AID 1128).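 Further: score merges feature fluorescence with signal-to-noise for each printed compound spot.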 The following applies: anti-His Alexa647 antibody binding, higher = more signal.
Test [10] concerns Human papillomavirus type 1a E7 protein (residues 1-88). The test can be described thus: HPV1a E7 small-molecule binders, primary screen, biochemical, small-molecule microarray, residues 1-88, 635 nm (AID 1129). The following applies: small-molecule microarray binding, fluorescence 635 nm; higher = more signal.
For test [11], the target named is Focal adhesion kinase 1 (Homo sapiens) (UniProt Q05397). The test can be described thus: small-molecule microarray binders of FAK, primary screen, biochemical, 635/667 nm fluorescence, BSA, DTT (AID 1130).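 Further: composite of spot emission at 667 nm and signal to noise over triplicate slides.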 The note with it: PTK2 binding, 635 nm fluorescence, higher = more signal.
Chain of Focal adhesion kinase 1 (Homo sapiens) (Q05397 whole entry, looked up): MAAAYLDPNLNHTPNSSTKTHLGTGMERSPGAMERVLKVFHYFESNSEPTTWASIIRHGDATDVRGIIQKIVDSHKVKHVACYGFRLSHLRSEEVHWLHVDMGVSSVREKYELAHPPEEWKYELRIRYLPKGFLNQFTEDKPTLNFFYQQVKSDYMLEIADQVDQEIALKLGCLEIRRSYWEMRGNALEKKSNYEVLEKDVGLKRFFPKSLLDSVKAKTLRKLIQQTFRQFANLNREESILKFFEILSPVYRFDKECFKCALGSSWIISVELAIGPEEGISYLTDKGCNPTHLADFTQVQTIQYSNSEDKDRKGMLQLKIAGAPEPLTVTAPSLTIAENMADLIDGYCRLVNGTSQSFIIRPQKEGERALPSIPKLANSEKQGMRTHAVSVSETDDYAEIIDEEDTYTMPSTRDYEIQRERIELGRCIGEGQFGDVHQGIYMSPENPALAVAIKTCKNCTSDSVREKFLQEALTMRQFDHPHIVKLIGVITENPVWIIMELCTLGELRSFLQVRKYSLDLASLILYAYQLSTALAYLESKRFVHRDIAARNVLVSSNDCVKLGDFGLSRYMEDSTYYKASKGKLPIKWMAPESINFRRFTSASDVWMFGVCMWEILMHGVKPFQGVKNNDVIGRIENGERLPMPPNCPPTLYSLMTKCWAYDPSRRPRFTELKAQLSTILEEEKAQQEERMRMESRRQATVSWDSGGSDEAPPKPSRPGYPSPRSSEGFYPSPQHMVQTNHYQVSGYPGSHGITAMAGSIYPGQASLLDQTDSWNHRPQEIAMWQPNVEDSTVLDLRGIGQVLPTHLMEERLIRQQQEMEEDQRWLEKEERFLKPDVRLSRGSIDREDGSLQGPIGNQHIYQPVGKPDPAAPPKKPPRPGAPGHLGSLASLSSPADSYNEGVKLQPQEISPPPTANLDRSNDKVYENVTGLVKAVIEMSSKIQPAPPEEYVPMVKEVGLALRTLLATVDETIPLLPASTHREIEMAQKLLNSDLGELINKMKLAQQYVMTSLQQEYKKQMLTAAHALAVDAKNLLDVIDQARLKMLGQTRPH
In test [12] the test system is Fibrinogen (Alexa647-labelled). Nature of the test: fibrinogen binders on compound microarrays, profiling panel, artefact control for SMM control-protein annotation, biochemical, small-molecule microarray, 635/667 nm fluorescence (AID 1131).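 Further: z-score merges 667 nm fluorescence with per-spot signal-to-noise over triplicate slides.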 The note with it: fibrinogen-A647 binding fluorescence, higher = more signal.
Test [13] deals with Follistatin (Homo sapiens) (UniProt P19883). The test can be described thus: follistatin binders on small-molecule microarrays, primary screen, biochemical, small-molecule microarray, 635/667 nm fluorescence (AID 1132). The note with it: FST binding, 635 nm fluorescence, higher = more signal.
Chain of Follistatin (Homo sapiens) (P19883 whole entry, looked up): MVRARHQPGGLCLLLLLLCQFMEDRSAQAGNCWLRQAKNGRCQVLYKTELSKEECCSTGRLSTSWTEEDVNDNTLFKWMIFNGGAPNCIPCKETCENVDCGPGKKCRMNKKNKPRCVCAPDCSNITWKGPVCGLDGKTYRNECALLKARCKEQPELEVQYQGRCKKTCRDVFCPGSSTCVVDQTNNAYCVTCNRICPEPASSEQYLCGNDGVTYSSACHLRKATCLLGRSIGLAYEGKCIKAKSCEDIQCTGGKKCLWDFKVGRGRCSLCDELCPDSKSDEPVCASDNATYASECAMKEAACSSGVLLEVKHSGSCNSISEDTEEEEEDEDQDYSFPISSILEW
Test [14] addresses Fibroblast growth factor 2 (Homo sapiens) (UniProt P09038). Nature of the test: FGF2 binders on small-molecule microarrays, primary screen, biochemical, small-molecule microarray, 635/667 nm fluorescence (AID 1133). The note with it: small-molecule microarray binding, FGF2, fluorescence 635/667; higher = more signal.
Test [15] in a line: mitochondrial membrane potential change in A549 cells, profiling panel, cell-based, JC-1 fluorescence, basal, 24 h, 100 nL (AID 1138).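 Further: A549 lung adenocarcinoma cells under basal conditions with no added stimulus; test concentration not given here.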 The note with it: higher = more signal.
The test system of a further test is Lefty1. The test can be described thus: Lefty1 binders on small-molecule microarrays, primary screen, biochemical, small-molecule microarray, 635/667 nm fluorescence (AID 1139). The note with it: small-molecule microarray binding, fluorescence 635/667; higher = more signal.
The subject of test [16] is wheat germ agglutinin (Triticum aestivum), Alexa647-labelled. The test can be described thus: wheat germ agglutinin binders on compound microarrays, profiling panel, artefact control for SMM control-protein annotation, biochemical, small-molecule microarray, 635/667 nm fluorescence (AID 1140).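 Further: score merges 667 nm feature emission with signal to noise over triplicate slides.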 The note with it: WGA-A647 binding, 635 nm fluorescence, higher = more signal.

The target of test [17] is Luciferin 4-monooxygenase (Photinus pyralis) (UniProt P08659). Nature of the test: firefly luciferase enzyme inhibitors, primary screen, biochemical, luminescence, purified enzyme, 2006 set (AID 1141).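 Further: cell-free assay with purified firefly luciferase at 100 ng per well in PBS; test concentration not given here.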 The following applies: SteadyGlo luminescence, 30 min, higher = more signal, called active from +8 up or from −8 down.
Chain of Luciferin 4-monooxygenase (Photinus pyralis) (P08659 whole entry, looked up): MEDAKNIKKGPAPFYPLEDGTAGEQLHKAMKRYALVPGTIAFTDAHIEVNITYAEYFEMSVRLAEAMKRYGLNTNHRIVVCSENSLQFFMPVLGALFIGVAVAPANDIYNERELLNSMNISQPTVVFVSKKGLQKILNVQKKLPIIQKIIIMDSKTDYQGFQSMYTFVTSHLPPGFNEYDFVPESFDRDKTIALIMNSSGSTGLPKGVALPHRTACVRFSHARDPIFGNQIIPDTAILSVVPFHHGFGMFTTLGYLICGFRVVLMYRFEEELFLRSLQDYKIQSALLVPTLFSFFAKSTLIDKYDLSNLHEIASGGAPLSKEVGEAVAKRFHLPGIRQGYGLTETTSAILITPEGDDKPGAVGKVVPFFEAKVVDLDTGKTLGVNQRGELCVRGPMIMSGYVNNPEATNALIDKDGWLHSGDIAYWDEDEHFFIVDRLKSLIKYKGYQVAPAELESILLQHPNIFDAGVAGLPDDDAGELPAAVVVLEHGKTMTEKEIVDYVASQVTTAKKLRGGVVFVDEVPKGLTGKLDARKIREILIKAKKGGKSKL

Chain of Fibroblast growth factor 2 (Homo sapiens) (P09038 whole entry, looked up): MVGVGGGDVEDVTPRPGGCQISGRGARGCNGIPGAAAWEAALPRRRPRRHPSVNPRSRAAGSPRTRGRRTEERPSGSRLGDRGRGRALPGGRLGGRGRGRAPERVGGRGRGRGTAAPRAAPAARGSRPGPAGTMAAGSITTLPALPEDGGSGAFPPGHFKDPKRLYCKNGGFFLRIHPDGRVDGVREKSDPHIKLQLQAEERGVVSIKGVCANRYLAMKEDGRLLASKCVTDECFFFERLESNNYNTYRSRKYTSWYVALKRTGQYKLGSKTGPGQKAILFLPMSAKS

With `C=CC[C@@]1(C(=O)N2CCOCC2)N=C(c2ccc(OCCCO)cc2)O[C@@H]1c1ccccc1`, the composite z-score was 0.18 in the test with Albumin (Bos taurus); -0.223 in test [2]; -0.327 in test [3]; 0.716 in [4]; 2.17 in test [5]; -0.108 in test [6]. For the same compound, the composite z-score in the test on Sam68 (KHDRBS1) is -0.157; in test [7] it was -0.796; in test [8], -0.226; in [9], 0.805; in test [10] it was 1.19; in test [11] it was 1.57. The composite z-score in test [12] was -0.0135; in test [13], -0.338; in test [14], -0.355; with Lefty1 it was -1.02; in test [16], 0.868. For the same compound, the composite Z-score in [1] was 0.0379 (inactive). Moreover, the z-score is 1.89 in test [15] and -0.871 (inactive) in [17].

For the compound `C=CCC(OC(C)=O)[C@@H]1[C@@H](N(Cc2ccc(-c3ccccc3)cc2)C(=O)c2ccc(C)cc2)c2cc(OCCCO)ccc2N1C(=O)c1ccc(-c2ccccc2)cc1` (stereo not given in full), the composite z-score with Albumin (Bos taurus) is 0.101; in test [2], -0.0933; in test [3], -0.0664; in [4] it was -0.102; in test [5], 0.23; in [6], 0.232. In addition, the composite z-score is -0.0015 in the test on Sam68 (KHDRBS1); -0.0151 in test [7]; -0.925 in test [8]; -0.958 in [9]; 0.438 in [10]; 0.248 in test [11]. The composite z-score in test [12] was -0.195; in test [13], 0.217; in test [14], 0.0217; in the test on Lefty1, -0.166; in test [16] it was 0.258. Besides, the composite Z-score in test [1] is 0.451 (inactive). For the same compound, the z-score in [15] is 2.98; in [17], -1.81 (inactive).

Consider `CCOC(=O)[C@H]1C/C=C/C[C@H](C(=O)OCC)C(=O)O[C@H]2[C@@H](OC)O[C@H](CO)[C@@H](OC(=O)Nc3ccc(Br)cc3)[C@@H]2OC1=O`, for which the composite z-score with Albumin (Bos taurus) was 0.827; in test [2], -0.122; in test [3] it was -0.0863; in [4], 0.516; in test [5], 2.22; in [6] it was 0.704. The composite z-score with Sam68 (KHDRBS1) was 1.3; in test [7] it was -0.12; in [8], 1.09; in test [9], 0.441; in [10] it was 1.21; in [11], 0.361. Also, the composite z-score was found to be 0.708 in test [12]; 0.623 in test [13]; 0.376 in test [14]; 0.588 in the test on Lefty1; 1.21 in test [16]. Besides, the composite Z-score in [1] is 0.285 (inactive). Moreover, the z-score in test [15] is -2.32; in test [17], -1.72 (inactive).

Turning to `O=C(NCc1ccccc1)[C@@]1(CCS(=O)(=O)c2ccccc2)COC(c2ccc(OCCCO)cc2)=N1`, the composite z-score with Albumin (Bos taurus) is 0.514; in test [2], 0.291; in [3] it was 0.0539; in test [4] it was 0.808; in [5] it was 3.01; in test [6] it was 0.72. For the same compound, the composite z-score in the test on Sam68 (KHDRBS1) is 1.3; in test [7], -0.696; in test [8] it was 1.17; in test [9], 3.16; in test [10], 1.26; in [11], 0.79. Moreover, the composite z-score in test [12] is 0.869; in [13], 0.354; in test [14], -0.376; in the test on Lefty1 it was -0.278; in test [16], 1.49. Besides, the composite Z-score in test [1] is 0.294 (inactive). Besides, the z-score was 0.959 in test [15] and -1.42 (inactive) in test [17].

With `O=C1O[C@H](c2ccccc2)[C@H](c2ccccc2)N2[C@H]1[C@@H](C(=O)Nc1nc3ccccc3s1)[C@]1(C(=O)Nc3ccc(C#CC4(O)CCCCCC4)cc31)[C@H]2c1ccc(O)cc1`, the composite z-score is 0.934 in the test with Albumin (Bos taurus); 0.116 in test [2]; -0.0283 in test [3]; 0.415 in [4]; 2.53 in [5]; 0.797 in test [6]. In addition, the composite z-score in the test with Sam68 (KHDRBS1) was determined as 1.3; in test [7] it was 0.528; in [8] it was 1.14; in [9], 1.71; in test [10], 1.2; in test [11], 0.164. The composite z-score in test [12] came out at 1; in [13], 1.29; in test [14], 1.31; in the test on Lefty1, 0.666; in test [16], 0.856. The composite Z-score in test [1] was 0.928 (inactive). The values for the z-score in test [15] and in test [17] were -2.35 and -1.27 (inactive), respectively.
